Source: the supplement of paper PMC11006884
About 6,500 targets were measured; listed, in parts, are those with a hit and a random draw of the rest. About 2% of all pairs of compound and target were hits.

compound: COC(=O)C#Cc1ccccc1 [methyl 3-phenylpropiolate]; experiment: log2 ratio of iodoacetamide-alkyne labeling of the cysteine site, DMSO over compound (competition); higher = stronger covalent engagement of the cysteine by the compound, active = 1 or more; conditions: 500 µM; treatment time 1 h; system: HEK293T cell lysate
Method in brief: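 Electrophile (500 µM) or vehicle was added to HEK293T lysate (2 mg/mL) for 1 h at ambient temperature before iodoacetamide alkyne labelling (1 h) and click coupling to sCIP-TMT reagents. After pooling, overnight trypsin digestion at 37 °C, streptavidin enrichment and acid elution, peptides were measured by Orbitrap Eclipse LC-MS/MS with FAIMS and quantified in FragPipe. Each cysteine's log2 competition ratio compares mean control-channel with mean compound-channel reporter intensity, control over compound. Data came from duplicate channels across three replicates, excluding cysteines quantified in only one replicate.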

Chain of UniProt P57740 (P57740 whole entry): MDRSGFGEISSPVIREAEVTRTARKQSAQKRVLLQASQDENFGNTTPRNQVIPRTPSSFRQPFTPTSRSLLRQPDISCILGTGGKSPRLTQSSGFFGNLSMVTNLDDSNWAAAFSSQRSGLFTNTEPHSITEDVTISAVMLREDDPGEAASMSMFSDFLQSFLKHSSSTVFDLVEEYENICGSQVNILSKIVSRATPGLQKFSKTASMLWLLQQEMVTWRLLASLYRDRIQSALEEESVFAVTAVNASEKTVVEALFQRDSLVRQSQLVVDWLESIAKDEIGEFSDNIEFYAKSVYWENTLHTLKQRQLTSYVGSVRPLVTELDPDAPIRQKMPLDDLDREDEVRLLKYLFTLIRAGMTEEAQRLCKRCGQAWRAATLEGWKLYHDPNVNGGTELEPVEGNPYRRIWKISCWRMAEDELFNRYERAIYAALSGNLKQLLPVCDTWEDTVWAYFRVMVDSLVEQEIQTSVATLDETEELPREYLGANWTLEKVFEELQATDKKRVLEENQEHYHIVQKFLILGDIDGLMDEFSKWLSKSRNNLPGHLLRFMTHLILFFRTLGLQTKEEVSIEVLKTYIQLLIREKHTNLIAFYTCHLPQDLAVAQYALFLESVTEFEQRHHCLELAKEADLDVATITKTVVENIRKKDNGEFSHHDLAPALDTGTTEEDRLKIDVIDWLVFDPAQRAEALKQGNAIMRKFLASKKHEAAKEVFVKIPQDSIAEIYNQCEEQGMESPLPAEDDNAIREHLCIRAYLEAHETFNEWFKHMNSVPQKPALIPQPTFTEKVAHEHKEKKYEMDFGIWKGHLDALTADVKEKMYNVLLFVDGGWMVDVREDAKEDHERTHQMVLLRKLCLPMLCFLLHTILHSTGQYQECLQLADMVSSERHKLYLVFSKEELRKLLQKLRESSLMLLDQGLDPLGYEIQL
Chain of UniProt Q14166 (Q14166 whole entry, looked up): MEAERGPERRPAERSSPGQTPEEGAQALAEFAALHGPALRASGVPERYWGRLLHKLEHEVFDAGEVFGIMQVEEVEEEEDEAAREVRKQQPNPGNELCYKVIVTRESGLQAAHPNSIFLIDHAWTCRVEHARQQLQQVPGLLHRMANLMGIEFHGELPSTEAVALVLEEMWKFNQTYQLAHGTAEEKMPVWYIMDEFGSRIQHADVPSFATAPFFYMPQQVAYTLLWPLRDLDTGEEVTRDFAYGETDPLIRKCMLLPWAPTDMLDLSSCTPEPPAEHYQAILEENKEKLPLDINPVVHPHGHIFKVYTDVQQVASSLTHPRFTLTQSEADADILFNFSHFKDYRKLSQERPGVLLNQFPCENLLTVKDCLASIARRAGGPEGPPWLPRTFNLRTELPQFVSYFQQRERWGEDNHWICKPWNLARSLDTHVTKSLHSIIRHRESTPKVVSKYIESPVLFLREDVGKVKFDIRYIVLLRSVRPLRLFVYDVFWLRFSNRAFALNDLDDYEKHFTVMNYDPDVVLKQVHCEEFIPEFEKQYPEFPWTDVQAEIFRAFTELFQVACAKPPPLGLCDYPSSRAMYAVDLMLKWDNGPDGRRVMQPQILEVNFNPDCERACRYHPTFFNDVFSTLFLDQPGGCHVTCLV
Chain of UniProt P52888 (P52888 whole entry, looked up): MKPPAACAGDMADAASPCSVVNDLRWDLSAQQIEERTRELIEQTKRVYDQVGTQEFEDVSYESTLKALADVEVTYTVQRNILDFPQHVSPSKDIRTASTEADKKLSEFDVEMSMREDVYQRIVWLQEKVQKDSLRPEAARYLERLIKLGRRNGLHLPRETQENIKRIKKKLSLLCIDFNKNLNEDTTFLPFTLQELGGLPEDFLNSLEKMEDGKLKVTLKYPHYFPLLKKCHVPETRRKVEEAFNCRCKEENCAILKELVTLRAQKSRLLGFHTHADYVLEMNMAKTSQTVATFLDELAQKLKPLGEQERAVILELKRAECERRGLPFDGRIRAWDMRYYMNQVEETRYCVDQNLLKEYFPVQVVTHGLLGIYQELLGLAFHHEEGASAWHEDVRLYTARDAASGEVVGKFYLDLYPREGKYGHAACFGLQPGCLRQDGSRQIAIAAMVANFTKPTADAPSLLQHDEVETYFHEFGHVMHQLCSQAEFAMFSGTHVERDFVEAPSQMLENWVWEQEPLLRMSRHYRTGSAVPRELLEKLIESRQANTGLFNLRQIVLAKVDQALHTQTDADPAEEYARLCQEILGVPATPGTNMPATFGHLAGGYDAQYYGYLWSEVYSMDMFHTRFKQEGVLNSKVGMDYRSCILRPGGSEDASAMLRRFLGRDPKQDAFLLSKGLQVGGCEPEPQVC
Chain of UniProt Q15436 (Q15436 whole entry, looked up): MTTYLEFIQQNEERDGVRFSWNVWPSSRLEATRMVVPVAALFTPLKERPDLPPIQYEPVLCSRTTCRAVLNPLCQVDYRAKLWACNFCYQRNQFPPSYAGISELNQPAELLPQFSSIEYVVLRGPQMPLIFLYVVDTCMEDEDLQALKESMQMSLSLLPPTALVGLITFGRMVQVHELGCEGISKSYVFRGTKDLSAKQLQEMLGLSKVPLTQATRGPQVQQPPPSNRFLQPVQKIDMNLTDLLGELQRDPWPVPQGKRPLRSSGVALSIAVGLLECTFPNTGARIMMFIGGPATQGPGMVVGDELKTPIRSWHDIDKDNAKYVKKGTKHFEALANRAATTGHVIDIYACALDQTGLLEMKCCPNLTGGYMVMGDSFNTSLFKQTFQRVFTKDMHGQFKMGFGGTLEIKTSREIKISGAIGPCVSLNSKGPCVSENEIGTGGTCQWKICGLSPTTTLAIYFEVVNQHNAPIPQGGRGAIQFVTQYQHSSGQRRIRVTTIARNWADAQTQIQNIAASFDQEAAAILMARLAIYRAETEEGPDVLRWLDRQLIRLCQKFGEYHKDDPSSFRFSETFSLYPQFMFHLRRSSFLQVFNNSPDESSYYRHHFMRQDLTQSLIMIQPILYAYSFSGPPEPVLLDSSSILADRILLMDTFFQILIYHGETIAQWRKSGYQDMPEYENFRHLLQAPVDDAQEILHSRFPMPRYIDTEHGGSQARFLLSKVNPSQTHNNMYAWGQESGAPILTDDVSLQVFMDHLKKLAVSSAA
Chain of UniProt Q13642 (Q13642 whole entry, looked up): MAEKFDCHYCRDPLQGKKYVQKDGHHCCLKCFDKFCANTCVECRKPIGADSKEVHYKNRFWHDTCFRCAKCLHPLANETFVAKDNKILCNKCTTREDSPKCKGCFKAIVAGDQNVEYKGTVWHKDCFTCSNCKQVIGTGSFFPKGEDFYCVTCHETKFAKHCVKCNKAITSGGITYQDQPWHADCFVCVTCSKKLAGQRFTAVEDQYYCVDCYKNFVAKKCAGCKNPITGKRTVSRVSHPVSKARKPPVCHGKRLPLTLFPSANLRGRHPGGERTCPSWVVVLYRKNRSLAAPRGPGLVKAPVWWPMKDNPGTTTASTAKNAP
Chain of UniProt P54132 (P54132 whole entry, looked up): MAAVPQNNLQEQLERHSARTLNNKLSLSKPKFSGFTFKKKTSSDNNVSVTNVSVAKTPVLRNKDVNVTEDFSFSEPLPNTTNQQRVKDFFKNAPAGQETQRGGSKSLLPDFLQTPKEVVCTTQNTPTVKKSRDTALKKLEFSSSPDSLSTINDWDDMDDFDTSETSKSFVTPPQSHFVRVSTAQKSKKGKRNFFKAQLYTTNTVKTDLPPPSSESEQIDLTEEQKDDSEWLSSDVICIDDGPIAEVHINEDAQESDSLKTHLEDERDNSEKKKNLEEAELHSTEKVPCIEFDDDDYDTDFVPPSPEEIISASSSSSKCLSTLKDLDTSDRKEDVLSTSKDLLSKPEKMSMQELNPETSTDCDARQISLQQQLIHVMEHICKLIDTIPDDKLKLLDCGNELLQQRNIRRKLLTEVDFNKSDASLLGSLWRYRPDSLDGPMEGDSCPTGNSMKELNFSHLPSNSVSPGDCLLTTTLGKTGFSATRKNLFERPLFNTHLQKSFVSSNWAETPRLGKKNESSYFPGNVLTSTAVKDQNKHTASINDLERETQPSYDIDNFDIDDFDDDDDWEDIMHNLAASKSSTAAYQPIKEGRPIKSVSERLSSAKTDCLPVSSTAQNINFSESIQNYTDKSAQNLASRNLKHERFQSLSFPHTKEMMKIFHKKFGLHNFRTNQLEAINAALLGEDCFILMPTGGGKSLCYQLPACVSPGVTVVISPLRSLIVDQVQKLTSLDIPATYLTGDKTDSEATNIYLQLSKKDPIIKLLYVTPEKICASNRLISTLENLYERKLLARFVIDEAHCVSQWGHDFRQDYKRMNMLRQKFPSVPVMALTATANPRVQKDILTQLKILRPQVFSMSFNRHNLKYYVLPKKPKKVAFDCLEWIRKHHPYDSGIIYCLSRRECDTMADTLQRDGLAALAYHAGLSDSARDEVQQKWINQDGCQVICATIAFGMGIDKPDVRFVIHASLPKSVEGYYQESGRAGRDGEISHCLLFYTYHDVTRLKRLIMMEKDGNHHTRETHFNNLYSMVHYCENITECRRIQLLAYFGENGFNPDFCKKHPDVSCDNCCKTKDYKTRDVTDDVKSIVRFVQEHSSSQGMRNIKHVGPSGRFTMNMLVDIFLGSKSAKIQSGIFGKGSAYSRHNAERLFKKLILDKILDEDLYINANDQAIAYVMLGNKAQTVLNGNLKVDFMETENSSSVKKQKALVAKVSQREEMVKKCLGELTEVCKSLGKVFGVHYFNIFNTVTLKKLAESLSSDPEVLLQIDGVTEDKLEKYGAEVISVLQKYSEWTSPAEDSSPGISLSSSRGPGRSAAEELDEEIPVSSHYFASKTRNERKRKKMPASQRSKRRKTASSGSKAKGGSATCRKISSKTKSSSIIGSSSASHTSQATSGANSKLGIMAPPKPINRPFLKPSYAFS
Chain of UniProt P78417 (P78417 whole entry, looked up): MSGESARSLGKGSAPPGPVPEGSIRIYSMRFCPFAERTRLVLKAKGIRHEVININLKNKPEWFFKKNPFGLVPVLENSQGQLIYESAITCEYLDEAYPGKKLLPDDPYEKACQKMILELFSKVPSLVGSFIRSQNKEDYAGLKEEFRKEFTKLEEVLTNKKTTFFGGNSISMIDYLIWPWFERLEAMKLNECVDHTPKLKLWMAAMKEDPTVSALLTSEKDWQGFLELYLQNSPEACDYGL

Target	log2 ratio of iodoacetamide-alkyne labeling
UniProt Q13155_C23	1.24 (active)
NUMA1 C375 (UniProt Q14980)	-0.109 (inactive)
HNRNPH2 C34 (UniProt P55795)	0.0589 (inactive)
TTLL12 C126 (UniProt Q14166)	-0.117 (inactive)
SUZ12 C325 (UniProt Q15022)	1.07 (active)
UniProt Q02750_C376	-0.129 (inactive)
BLM C685 (UniProt P54132)	0.197 (inactive)
TJP1 C1727 (UniProt Q07157)	0.0718 (inactive)
TBL3 C696 (UniProt Q12788)	0.373 (inactive)
THOP1 C682 (UniProt P52888)	0.174 (inactive)
FOXK1 C254 (UniProt P85037)	1.18 (active)
GSTO1 C32 (UniProt P78417)	2.51 (active)
FHL1 C191 (UniProt Q13642)	-0.117 (inactive)
PDS5A C581 (UniProt Q29RF7)	0.744 (inactive)
PITRM1 C780 (UniProt Q5JRX3)	0.31 (inactive)
ACTR3 C12 (UniProt P61158)	0.212 (inactive)
RRP12 C799 (UniProt Q5JTH9)	0.107 (inactive)
PIN1 C57 (UniProt Q13526)	-0.187 (inactive)

Target	log2 ratio of iodoacetamide-alkyne labeling
RRP12 C261 (UniProt Q5JTH9)	0.53 (inactive)
PITRM1 C556 (UniProt Q5JRX3)	0.0671 (inactive)
UniProt P55769_C30	-0.0266 (inactive)
UniProt Q12905_C37	0.0335 (inactive)
UniProt P78527_C4061	0.465 (inactive)
UniProt Q15365_C118	1.72 (active)
RRP12 C31 (UniProt Q5JTH9)	1.26 (active)
HNRNPU C497 (UniProt Q00839)	0.211 (inactive)
HNRNPU C450 (UniProt Q00839)	0.018 (inactive)
COASY C144 (UniProt Q13057)	1.16 (active)
UniProt Q00341_C948	0.167 (inactive)
SEC23A C432 (UniProt Q15436)	0.163 (inactive)
MARS C38 (UniProt P56192)	0.14 (inactive)
UniProt P60891_C41	-0.0365 (inactive)
ACLY C20 (UniProt P53396)	0.357 (inactive)
NUMA1 C961 (UniProt Q14980)	1.55 (active)
USP14 C415 (UniProt P54578)	-0.369 (inactive)
NUP107 C78 (UniProt P57740)	0.705 (inactive)
